This is a sample that favours compounds with a hit; in the whole collection about 1.2% have one here.
GC-A act – GC-A (human) enzyme activation; HEK293 GC-A cells, cGMP TR-FRET, EC30 ANP; 0% at EC30 ANP, 100% saturating ANP; AID 1671463; activation, % at 10 µM; P16066; 370,000 tested, 0.14% active; in the data active means activation above about 40%
bovine MsrA act – bovine methionine sulfoxide reductase A activation. purified bovine MsrA, absorbance read-out. activation, % at 10.6 µM. 360,000 tested, 0.3% active. AID 602163; in the data active means activation above about 7.5%
GC-B act – GC-B (human) receptor activation. P20594. HEK293-GC-B cells, CNP EC30, cGMP TR-FRET; 0% at EC30 CNP, 100% saturating CNP. 370,000 tested, 0.11% active. activation, % at 10 µM. AID 1920062;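 active means activation at 10 µM reaching about 35% in either raw or pattern-adjusted values, limit read from the data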
MsrA inh – bovine MsrA inhibition; purified bovine MsrA, absorbance read-out; inhibition, % at 15.5 µM; 360,000 tested, 0.75% active
MsrA act confirm – bovine methionine sulfoxide reductase A activation confirmed | 1,000 tested, 12% active | activation, % at 10.6 µM | purified bovine MsrA, absorbance read-out | shares compounds with bovine MsrA act; in the data active means activation above about 4%;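 further: enzyme coupled to thioredoxin and thioredoxin reductase with NADPH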
MsrA conf – confirmation of bovine MsrA inhibitors. 2,300 tested, 41% active. inhibition, % at 15.5 µM. shares compounds with MsrA inh. purified bovine MsrA, absorbance read-out;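 further: coupled to thioredoxin reductase with NADPH and selenocystamine and DMSO as substrate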
Of the large screens only hits and unclear results are named; the others gave an inactive call (follow-up assays come after a bar, where shown). Unless noted, no stated cut-off is given here; in the data, active means inhibition above about 4.5%; inactive means the rest.

C/C(=N\NC(=O)c1ccccc1Cl)c1c(O)n(C2CCCCC2)c(=O)[nH]c1=O	none
COc1cc2c(cc1O)CC1c3c(cc(O)c(OC)c3-2)CCN1C (stereo not given)	MsrA inh 9.7 | MsrA conf 9.5
CCCCn1c(O)c(/C=N/N2CCCCC2c2cccnc2)c(=O)[nH]c1=S (stereo not given)	none
COc1cc(N2CCOCC2)ccc1C=C1C(=O)NC(=O)NC1=O	none
O=C(O)c1cccc(NC(=O)N2C[C@H]3C[C@@H](C2)c2cccc(=O)n2C3)c1	bovine MsrA act 8.9 | MsrA act confirm inactive
Cc1ccc(C)c(Cn2c(C(=O)O)c(C=O)c3ccccc32)c1	none
CC(=O)c1ccc2c(c1)C1C(Cl)C(Sc3ccccc3[N+](=O)[O-])CC1C(c1ccccc1)N2 (stereo not given)	none
O=c1cccc2n1CC1CC2CN(S(=O)(=O)c2ccccc2)C1 (stereo not given)	none
CC(=O)c1ccc2c(c1)C1C(Cl)C(Sc3ccccc3[N+](=O)[O-])CC1C(c1ccccc1[N+](=O)[O-])N2 (stereo not given)	GC-B act 75, MsrA inh 5.5 | MsrA conf inactive
Cn1c(O)c(C=Nc2ccccc2)c(=O)n(C)c1=O	MsrA inh 5.1 | MsrA conf 4.8
O=C1c2cccc3cccc(c23)C(=O)N1/N=C/c1c(O)n(-c2ccccc2)c(=O)[nH]c1=O	MsrA inh 5.1 | MsrA conf inactive
O=C1NC(=O)C(=Cc2ccc(N3CCOCC3)cc2)C(=O)N1	MsrA inh 6.0 | MsrA conf inactive
CN1C2CCC1C(C(=O)Oc1ccccc1)C(c1ccc(Cl)cc1)C2 (stereo not given)	none (no result: bovine MsrA act)
C=CCn1c(O)c(/C=N/N2CCCCC2c2cccnc2)c(=O)[nH]c1=S (stereo not given)	MsrA inh 5.8 | MsrA conf inactive
Cc1cc(N(CCCl)CCCl)ccc1/C=N/NC(=O)c1ccco1	MsrA inh 4.8 | MsrA conf inactive
CCCC(=O)Nc1ccc(N2CCN(CC)CC2)c(Cl)c1	none
CCOc1cc2c(cc1OCC)-n1cccc1C(c1cccc(F)c1F)NC2 (stereo not given)	none
CC(=O)Nc1ccc(S(=O)(=O)N2Cc3ccccc3-n3nncc3C2)cc1	none
CN(C)c1ccc(C(=O)c2ccc(N(C)C)cc2)cc1	MsrA inh 5.0 | MsrA conf inactive
CC(C)n1c(O)c(C=NCc2cccnc2)c(=O)[nH]c1=S	MsrA inh 4.9 | MsrA conf 5.2
O=C(NN=Cc1ccc(N(CCCl)CCCl)cc1)c1cccnc1	MsrA inh 5.2 | MsrA conf inactive
COc1ccccc1Cn1c(SCC#N)nc2cc(C(=O)N3CCC4(CC3)OCCO4)ccc2c1=O	none
C/C(=N\NC(=O)c1ccccc1O)c1c(O)n(C2CCCCC2)c(=O)[nH]c1=O	MsrA inh 5.0 | MsrA conf 6.7
CC(C)c1ccc(-n2c(O)c(C=NC(CCS(C)=O)C(=O)O)c(=O)[nH]c2=S)cc1 (stereo not given)	MsrA inh 5.1 | MsrA conf inactive
CNC(=S)N1CCN(CCN=Cc2c(O)n(-c3ccc(C)cc3)c(=S)[nH]c2=O)CC1	MsrA inh 4.7 | MsrA conf inactive
COc1ccc(CCNCc2ccncc2)cc1	none
COCCCn1c(-c2ccc(OC)cc2)cc(C(=O)NC2CCCCCCC2)c1C	none
COc1cc(N2CCOCC2)ccc1/C=C1\C(=O)NC(=O)N(Cc2ccc3c(c2)OCO3)C1=O	MsrA inh 6.2 | MsrA conf inactive
N#CCCn1cc(C(=O)Nc2ccccc2Br)c(-c2ccc([N+](=O)[O-])cc2)n1	MsrA inh 47 | MsrA conf inactive
CN1C[C@H](O)[C@H]2C[C@@H]1c1ccccc1O2	none (no result: bovine MsrA act)
O=C(NN=Cc1ccc(N(CCCl)CCCl)cc1)c1cccc([N+](=O)[O-])c1	none
COC(=O)C1=C(c2ccccc2)C[C@@H]2CC[C@H]1N2C	none
CN(C)c1ccc(/C=C2\C(=O)NC(=O)N(Cc3ccc(F)cc3)C2=O)cc1	MsrA inh 4.9 | MsrA conf 4.6
CN(C)c1ccc(/C=C2/C(=O)NC(=O)N(CCc3ccc(F)cc3)C2=O)cc1	none
CCOC(=O)c1c(C=O)c2ccccc2n1Cc1ccccc1	MsrA inh 4.9 | MsrA conf 5.0
CCCC(=O)NC1=C(N2CC2)C(=O)C(NC(=O)CCC)=C(N2CC2)C1=O	MsrA inh 4.7 | MsrA conf inactive
CC(C)(C)N1Cc2ccccc2C1=N	none
Cc1cccc(-n2c(O)c(C=NCCN3CCNCC3)c(=O)[nH]c2=S)c1	none
COc1cc(N2CCOCC2)ccc1/C=C1\C(=O)NC(=O)N(Cc2cccs2)C1=O	MsrA inh 6.4 | MsrA conf inactive

Screens deposited in PubChem by several laboratories.
